Assay outcomes from PubChem.
In the library only some 2.3% were active in any assay of this set; here they are far more common.
TRPV1 agonist = HTS Assay for Compounds that Act as Agonists of the Vanilloid Receptor 1 | Transient receptor potential cation channel subfamily V member 1 (Homo sapiens), Q8NER1 | TRPV1-expressing cells, Fluo-8 calcium influx, agonist mode | activation, % at 8.33 µM | AID 540275, 2011 | actives 0.19% (n = 320,000); in the data active means activation above about 80%; inconclusive means between about 30% and that limit
Target sequence (Q8NER1 whole entry, looked up): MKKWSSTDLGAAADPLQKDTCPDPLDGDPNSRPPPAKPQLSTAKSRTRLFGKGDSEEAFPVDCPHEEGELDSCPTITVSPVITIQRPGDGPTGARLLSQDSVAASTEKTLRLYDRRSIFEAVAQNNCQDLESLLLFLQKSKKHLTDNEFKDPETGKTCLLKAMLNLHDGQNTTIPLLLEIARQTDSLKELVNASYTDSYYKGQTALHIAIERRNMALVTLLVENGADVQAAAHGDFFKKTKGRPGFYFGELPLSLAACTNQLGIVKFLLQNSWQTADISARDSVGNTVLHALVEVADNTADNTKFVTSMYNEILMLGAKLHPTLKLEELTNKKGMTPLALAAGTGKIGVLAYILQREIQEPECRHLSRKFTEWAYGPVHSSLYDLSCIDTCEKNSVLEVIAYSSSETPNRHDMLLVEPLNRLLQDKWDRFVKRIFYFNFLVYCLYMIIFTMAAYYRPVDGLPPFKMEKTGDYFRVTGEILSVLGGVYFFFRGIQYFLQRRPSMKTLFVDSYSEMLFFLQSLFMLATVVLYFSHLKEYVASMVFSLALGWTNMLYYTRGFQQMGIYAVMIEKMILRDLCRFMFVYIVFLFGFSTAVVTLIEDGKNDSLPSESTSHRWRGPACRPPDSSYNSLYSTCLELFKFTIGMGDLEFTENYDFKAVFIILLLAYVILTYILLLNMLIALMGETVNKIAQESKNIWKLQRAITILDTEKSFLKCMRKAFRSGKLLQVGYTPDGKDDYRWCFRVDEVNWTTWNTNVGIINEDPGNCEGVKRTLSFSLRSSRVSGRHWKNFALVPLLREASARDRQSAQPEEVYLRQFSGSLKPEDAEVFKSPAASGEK
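TRPV1-expressing cells were cultured overnight at 35.5C and loaded with Fluo-8 calcium dye for 40 to 90 min at room temperature. After a 10 s baseline, compound was added and calcium influx was read kinetically for 3 min (ex 480/em 520 nm).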
FUS yeast rescue = qHTS for Suppressors of FUS Proteinopathy: Primary screen using FUS-linked yeast assay. S. cerevisiae FUS-expressing, growth rescue, OD600, 24 h. Potency, µM (doses to about 76.6 µM), actives largely listed as activators. actives 0.24% (n = 390,000). AID 1347120, 2019; further: nearly all actives have a fitted effect of over 55% in size
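Steps: raffinose overnight preculture; dilution to OD 0.005 in 2% galactose minimal medium; compound addition (concentration series); 24hr at 30C, 99% humidity; absorbance read at 600 nm.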
Giardia killer = Small Molecules that selectively kill Giardia lamblia: qHTS; Giardia lamblia trophozoite viability; activity change, % at 7.66 µM, hits read low; actives 0.15% (n = 340,000); AID 540267, 2011; in the data active means activity change below about -80%; inconclusive means between about -30% and that limit;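 further: parasites exposed to compound for two days anaerobically before the ATP read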
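Luminescence from cellular ATP indicates surviving trophozoites (100 cells/well) following 48 hrs anaerobic compound treatment at 37 deg C; signal develops 15-30 min at room temperature.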
TRPV1 potentiator = HTS Assay for Compounds that Act as Potentiators of the Vanilloid Receptor 1; Transient receptor potential cation channel subfamily V member 1 (Homo sapiens), Q8NER1; TRPV1-expressing cells, Fluo-8 calcium influx, capsaicin EC20 potentiation; potentiation, % at 8.33 µM; actives 0.02% (n = 320,000); AID 540277, 2011; in the data active means potentiation above about 80%; inconclusive means between about 30% and that limit
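TRPV1-expressing cells were cultured overnight at 35.5C and loaded with Fluo-8 calcium dye for 40 to 90 min at room temperature. After a 10 s baseline, compound was added and calcium influx was read kinetically for 3 min (ex 480/em 520 nm).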
ELG1 repair inh = qHTS screen for small molecules that inhibit ELG1-dependent DNA repair in human embryonic kidney (HEK293T) cells expressing luciferase-tagged ELG1; HEK293T ELG1-luciferase reporter, luminescence, 16 h; DNA damage induced by 5-fluorouridine; Potency, µM (doses to about 46.1 µM), usual class: inhibitors; actives 2.3% (n = 330,000); AID 504467, 2011; further: nearly all actives have a fitted effect of over 55% in size
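Overnight (16 hr) co-exposure of 2,000 cells/well to 5-fluorouridine and compound at 37 °C preceded detection. Luciferase was quantified via ONE-Glo luminescence; loss of signal denotes inhibition.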
Of the large screens only hits and unclear results are named; the others gave an inactive call; ! = not confirmed by another sample. Unless noted, the call rests on the fitted dose curve; in most records, active means well fitted curve in the direction sought with a large enough effect; inconclusive means small, poorly fitted or top-dose-only effect, or another doubt; inactive means no such curve, though single readings can be large; an effect the other way counts as inactive or inconclusive.

O=C(Nc1ccccc1N1CCN(C(=O)c2ccccc2)CC1)c1ccc([N+](=O)[O-])o1	Giardia killer -86.3, ELG1 repair inh inconclusive
O=C1c2ccccc2C(=O)N1c1ccc(Cl)cc1	ELG1 repair inh inconclusive (no result: FUS yeast rescue, Giardia killer)
O=C(Nc1ccncc1)c1ccc(Br)cc1	TRPV1 agonist 112.7
CCOC(=O)[C@H]1[C@H]2COc3ccc(C)cc3[C@@H]2N2C(=O)c3cc(Cl)ccc3NC(=O)[C@@]12C	TRPV1 agonist 82, FUS yeast rescue inconclusive
CC(=O)CC(=O)NC(=NC1CCCCC1)Nc1nc(C)cc(C)n1	ELG1 repair inh 10µM
COc1ccc(N2C(=O)N3[C@H](c4ccc(Br)cc4)[C@@H]4C(=O)N(C(C)(C)C)C(=O)[C@@H]4[C@]3(Cc3ccccc3)C2=O)cc1	FUS yeast rescue 12.6µM
CCOc1ccc(C(=O)Nc2ccc(N3CCCC3)cc2)cc1	FUS yeast rescue 35.5µM, ELG1 repair inh inconclusive
c1cc(-c2sc(-c3ccncc3)c(-c3ccncc3)c2-c2ccncc2)ccn1	ELG1 repair inh 18µM
COc1ccc(NC(=O)CSc2nc3cc(OC)c(OC)cc3c3nc(-c4ccccc4)nn23)cc1Cl	none (no result: TRPV1 agonist, Giardia killer, TRPV1 potentiator, ELG1 repair inh)
FC(F)(F)c1cccc(N2CCN(C(=S)NCC3CCCO3)CC2)c1 (configuration not stated)	TRPV1 agonist inconclusive, ELG1 repair inh 21µM
Cc1cccc(N=Nc2c(C)c(C#N)c(O)[nH]c2=O)c1	Giardia killer -96.8
COC(=O)c1cc(OC)c(OC)cc1NC(=O)c1ccc(C)o1	ELG1 repair inh 23.1µM
Cc1cccc(Nc2nc(N)c([N+](=O)[O-])c(N3CCCC(C)C3)n2)c1 (configuration not stated)	ELG1 repair inh 25.9µM
COc1ccc(OC)c(Nc2nc(-c3sc(N)nc3C)cs2)c1	FUS yeast rescue inconclusive, ELG1 repair inh 11.6µM
COc1ccc(C(=O)N/N=C/C(=O)c2ccccc2)cc1	ELG1 repair inh inconclusive
COc1cc2c(=O)c(C(=O)c3ccc(C)c(C)c3)cn(Cc3ccc(F)cc3)c2cc1OC	none (no result: TRPV1 agonist, Giardia killer, TRPV1 potentiator, ELG1 repair inh)
O=C(OCC(=O)N1CCCC1)c1c(Cl)cccc1Cl	ELG1 repair inh inconclusive
O=C(CSc1nc2c(c(=O)[nH]1)CCCC2)Nc1ccc(Br)cc1	none (no result: TRPV1 agonist, Giardia killer, TRPV1 potentiator, ELG1 repair inh)
CC1(C)CC(N2CCOCC2)=CC(=S)N1	none (no result: TRPV1 agonist, Giardia killer, TRPV1 potentiator, ELG1 repair inh)
Cc1sc2ncnc(NCC(c3ccco3)N(C)C)c2c1C (configuration not stated)	TRPV1 agonist 86, ELG1 repair inh inconclusive
CN1CCc2cccc3c2[C@H]1Cc1ccc(O)c(O)c1-3	ELG1 repair inh 23.1µM!
CCOc1cccc(-c2cc(C(=O)N/N=C/c3ccc(OC)c(CN4CCOCC4)c3)c3ccccc3n2)c1	TRPV1 potentiator inconclusive, ELG1 repair inh 23µM
CCCCOC(=O)c1ccc(NC(=O)c2cc3c(=O)n4cccc(C)c4nc3n2C)cc1	none (no result: TRPV1 agonist, Giardia killer, TRPV1 potentiator, ELG1 repair inh)
COc1ccc(NC(=O)c2ccco2)cc1NC(=O)c1cccc(C)c1OC	none (no result: TRPV1 agonist, Giardia killer, TRPV1 potentiator, ELG1 repair inh)
COc1ccc(NC(=O)CSc2nnc(-c3ccccc3)n2Cc2ccco2)c(OC)c1	ELG1 repair inh 13µM
CCCC(=O)Nc1nc(C)c(-c2csc(Nc3ccccc3OC)n2)s1	FUS yeast rescue inconclusive, ELG1 repair inh 23.1µM
CCN(CC)c1ncnc2c1ncn2[C@H]1CN(Cc2ccc(-c3ccccc3)cc2)C[C@@H](CO)O1	FUS yeast rescue 28µM (no result: TRPV1 agonist, Giardia killer, TRPV1 potentiator, ELG1 repair inh)
CCOc1cc(CN2CCN(c3cccc(C(F)(F)F)c3)CC2)ccc1O	TRPV1 agonist inconclusive, ELG1 repair inh inconclusive
CC(C)(C)OC(=O)NCc1ccc(NC(=O)c2nc[nH]c2C(=O)NCCN(CCNC(=O)c2[nH]cnc2C(=O)Nc2ccc(CNC(=O)OC(C)(C)C)cc2)CCNC(=O)c2[nH]cnc2C(=O)Nc2ccc(CNC(=O)OC(C)(C)C)cc2)cc1	FUS yeast rescue 8.9µM (no result: TRPV1 agonist, TRPV1 potentiator)
CC1CCN(S(=O)(=O)c2ccc3c(c2)c(=O)c(C(=O)N2CCN(c4cccc(Cl)c4)CC2)cn3C)CC1	none (no result: TRPV1 agonist, Giardia killer, TRPV1 potentiator, ELG1 repair inh)
Cc1cn(C)c(CC(=O)NCc2ccc(F)cc2)c1C(=O)O	none (no result: TRPV1 agonist, Giardia killer, TRPV1 potentiator, ELG1 repair inh)
COC(=O)[C@]12CCCCC=C1N(Cc1ccco1)C(=O)[C@H](CC(=O)NCCCN1CCCC1=O)C2	none (no result: TRPV1 agonist, Giardia killer, TRPV1 potentiator, ELG1 repair inh)
COc1cc(CNc2ncnc3c2ncn3[C@H]2CN(Cc3cccc4ccccc34)C[C@@H](CO)O2)cc(OC)c1OC	FUS yeast rescue 28µM (no result: TRPV1 agonist, Giardia killer, TRPV1 potentiator, ELG1 repair inh)
CCOc1ccc(/C=C2/Sc3ccc(C(=O)N4CCOCC4)cc3N(C)C2=O)cc1OC	ELG1 repair inh 8.2µM
CCOc1ccc2oc(C(=O)N(Cc3nnc(-c4ccccc4Cl)o3)C3CC3)c(C)c2c1	ELG1 repair inh 9.2µM
C[C@H](NC(=O)c1[nH]cnc1C(=O)Nc1ccc(CNC(=O)OC(C)(C)C)cc1)C(=O)OC(C)(C)C	FUS yeast rescue inconclusive, ELG1 repair inh 16µM
Cc1ccc2cc3cc(C(=O)N4CCN(c5ccccc5)CC4)sc3nc2c1	none (no result: TRPV1 agonist, Giardia killer, TRPV1 potentiator, ELG1 repair inh)
C=CCCC(=O)Nc1nc(C)c(-c2csc(Nc3cc(OC)ccc3OC)n2)s1	ELG1 repair inh 7.31µM
COC(=O)CSc1nnc2n1C(C)(C)Cc1ccccc1-2	none
CCCNC(=O)c1ccccc1NC(=O)COc1cccc2c1OC(C)(C)C2	TRPV1 agonist inconclusive, ELG1 repair inh 15µM
Cc1cc(Nc2ccc([N+](=O)[O-])cc2)nc2ccccc12	none
Nc1nnc(-c2ccncc2)s1	none
CCCN1CCc2c(sc(NC(=O)c3ccc(S(=O)(=O)N(C)c4ccccc4)cc3)c2C(=O)NC)C1	ELG1 repair inh 23.1µM
COc1ccc(N2CCN(C(=O)CSc3nnc4n3C(C)(C)Cc3ccccc3-4)CC2)cc1	ELG1 repair inh 20.6µM
CC1CN(S(=O)(=O)c2cccc(C(=O)N(Cc3nnc(-c4ccccc4Cl)o3)C3CC3)c2)CC(C)O1 (configuration not stated)	ELG1 repair inh 5.8µM
COc1ccccc1-c1noc(-c2ccc(N3CCOCC3)c([N+](=O)[O-])c2)n1	none (no result: TRPV1 agonist, Giardia killer, TRPV1 potentiator, ELG1 repair inh)
CS(=O)(=O)N1CCN(C(=O)c2cc(-c3cccnc3)nc3ccc(Cl)cc23)CC1	ELG1 repair inh inconclusive
CC(=O)N1CCC(N(Cc2ccc(C)o2)C(=O)Nc2cccc(C(F)(F)F)c2)CC1	none (no result: TRPV1 agonist, Giardia killer, TRPV1 potentiator, ELG1 repair inh)
Cc1ccc(NC2=CC(=O)C(=O)c3ccccc32)c(C)c1	ELG1 repair inh 20.6µM
